Screen size: about 16,000 compounds; about 5,800 (36%) were called active. Inconclusive results (about 23%) are left out. This is one part of the list. Unmarked numbers belong to inactive results. The call rests on the fitted dose curve; in most records, active means well fitted curve in the direction sought with a large enough effect; inconclusive means small, poorly fitted or top-dose-only effect, or effect the other way; inactive means no such curve, though single readings can be large or run the other way.
On the % scale 0 is the no-effect control and ±100 the full control effect.

The target in the experiment is Cytochrome P450 2C19 (Homo sapiens) (UniProt P33261). In words: Cytochrome panel assay with activity outcomes. The settings on record: recombinant CYP, pro-luciferin dealkylation, luminescence, p450-cyp2c19; series mostly up to 57.1 µM; activity, negative = inhibition: at the top concentration.
Cytochrome P450 2C19 (Homo sapiens), sequence (P33261 whole entry, looked up): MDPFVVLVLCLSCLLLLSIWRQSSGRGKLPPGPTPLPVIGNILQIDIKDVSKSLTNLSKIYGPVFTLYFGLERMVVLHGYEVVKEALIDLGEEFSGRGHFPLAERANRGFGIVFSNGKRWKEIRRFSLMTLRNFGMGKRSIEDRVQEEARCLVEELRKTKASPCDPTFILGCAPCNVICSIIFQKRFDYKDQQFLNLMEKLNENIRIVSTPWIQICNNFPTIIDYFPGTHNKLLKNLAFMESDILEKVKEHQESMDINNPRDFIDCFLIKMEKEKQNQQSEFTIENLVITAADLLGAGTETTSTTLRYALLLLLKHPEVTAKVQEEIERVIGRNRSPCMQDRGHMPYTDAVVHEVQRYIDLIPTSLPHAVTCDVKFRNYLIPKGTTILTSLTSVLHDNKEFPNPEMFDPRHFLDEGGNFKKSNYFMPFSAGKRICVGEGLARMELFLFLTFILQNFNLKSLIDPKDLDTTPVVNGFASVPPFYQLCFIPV
In general, AC50 refers to the concentration at which the activity in the assay is half-maximal. For the compound `COc1ccccc1CNc1ncnc2ccc(-c3ccc4c(c3)OCO4)cc12`, the concentration at half-maximal activity (AC50) was 3.16 µM (active).
Still for that read-out and setting: as for `COC(=O)c1ccccc1OCC(=O)N1CCN(c2ccc(OC)cc2)CC1`, the figure is 14.1 µM (active).
Consider `OC(CN1CCCCC1)CN1CCCCC1`, for which the “activity, negative = inhibition” value was -13%.
Still for that read-out and setting: as for `CCOc1ccc2nc3cc(N=Nc4ccc(N)nc4N)ccc3c(N)c2c1`, the figure is -6.5% [at 11.4 µM].
For the compound `O=c1[nH]c2ccccc2c2ccccc12`, the AC50 entry was “inactive”.
For the compound `Cn1cccc1C(=O)N1CCC[C@@]2(CCN(Cc3ccc(C#N)cc3)C2)C1`, the “activity, negative = inhibition” value is 11.3%.
Take `Cc1nn(C(C)C(=O)N2CCc3ccccc32)c(C)c1[N+](=O)[O-]` (stereo not given): the AC50 is 11.2 µM (active).
With `N#Cc1cccc(-c2nc(NCc3cccs3)c3ccccc3n2)c1`, the “activity, negative = inhibition” value is -23.1%.
Still for that read-out and setting: as for `Cc1noc(C)c1-c1ccc2ncnc(N3CCOCC3)c2c1`, the figure is -43.8%.
Consider `CCC/C=C(\CCC)C(NC(=O)c1ccc(C(F)(F)F)cc1)c1ccccc1` (stereo not given), for which the AC50 was 10 µM (active).
Still for that read-out and setting: as for `O=C(CN1CCN(S(=O)(=O)c2ccc(F)cc2)CC1)Nc1ccc(Cl)c(C(F)(F)F)c1`, the figure is 7.94 µM (active); as for `Cn1cccc1C(=O)N1CCC2(CCCN(c3cccc(-c4ccccc4)c3)C2)CC1`, 10 µM (active).
On the same count and under the same terms, as for `Brc1ccc(-c2nnc(-c3ccccc3)c(N3CCSCC3)n2)cc1`, the figure is 14.1 µM (active); as for `O=[N+]([O-])c1ccc(CS(=O)Cc2ccccc2)cc1` (stereo not given), 1.26 µM (active).
As for `CN[C@H](CC(=O)O)C(=O)O`, the “activity, negative = inhibition” value is 10.2%.
Regarding `Cc1ccc(SCC(=O)NNC(=O)C2CCCCC2)cc1`, the “activity, negative = inhibition” value was -27.7%.
Same read-out and setting: as for `C/C(=N\NC(N)=S)c1ccc[nH]1`, the figure is 20.4% [at 11.4 µM]; as for `CN(C)C(=O)N1CCCC(C(=O)NCCc2ccccc2)C1` (stereo not given), -25.2%.
`O=C(NCCc1c[nH]c2ccccc12)[C@@H]1C[C@H]1[C@@H](NP(=O)(c1ccccc1)c1ccccc1)c1ccccc1`: the AC50 was 6.31 µM (active).
On to `CCOC(=O)[C@H](CCc1ccccc1)N[C@@H](C)C(=O)N1CCC[C@H]1C(=O)O`, for which the “activity, negative = inhibition” value was 32.5% [at 25.6 µM].
Consider `O=C(Nc1ccc([N+](=O)[O-])cc1Cl)c1cc(Cl)ccc1O`, for which the “activity, negative = inhibition” value is -30.4%.
Still for that read-out and setting: as for `CC(C)NC(=O)N1CC2(CCN(C(=O)c3ccncc3)CC2)C1`, the figure is -30.2%.
As to `Cc1noc(C)c1C(=O)N1CCC2(CCN(Cc3ccncc3)CC2)CC1`, the “activity, negative = inhibition” value was -40.9%.
With `CC(=O)N1CCN(c2nc(C)nc3sc4c(c23)CCC(C)C4)CC1` (stereo not given), the half-maximal activity concentration (AC50) was 4.47 µM (active).
In the case of `Cc1ccccc1-c1cc(Nc2ccc(F)cc2)ncn1`, the concentration at half-maximal activity (AC50) is 0.631 µM (active).
As for `FC(F)(F)c1cccc(NC(=S)Nc2cccc(Cl)c2)c1`, the concentration at half-maximal activity (AC50) was 1.78 µM (active).
Turning to `Cc1noc(C)c1C(=O)N1CCC2(CCCN(Cc3ccc(C#N)cc3)C2)CC1`, the “activity, negative = inhibition” value was -20.6%.
In the case of `COc1ccc(-n2c(=O)c(-c3cccs3)nc3cncnc32)cc1`, the concentration at half-maximal activity (AC50) is 15.8 µM (active).
As for `N#Cc1c(-c2ccccc2)cc(C2CC2)nc1SCC(=O)c1cccs1`, the “activity, negative = inhibition” value was -14.7%.
On to `NC(N)=Nc1nc(CCN2C(=O)c3ccccc3C2=O)cs1`, for which the AC50 is 2.82 µM (active).
Turning to `CSc1nc2ccccc2cc1/C=C(\C#N)c1ccc(Cl)cc1Cl`, the AC50 is 22.4 µM (active).
On the same count and under the same terms, as for `CCOC(=O)C1(S(=O)(=O)c2ccccc2)CCN(Cc2ccccc2)CC1`, the figure is 2.51 µM (active).
With `O=S(=O)(c1ccccc1)N1CCC2(CCN(Cc3ccccc3)CC2)CC1`, the “activity, negative = inhibition” value is -3.37%.
On to `C#CCCCO/N=C1/C[C@@H](O)[C@@H](O)[C@@H]2[C@H]3C(=O)N(c4ccc(F)cc4F)C(=O)[C@@H]3CC[C@H]12`, for which the activity, negative = inhibition is 14.9% [at 11.4 µM].
Turning to `CN1CCN(c2ncc3ncc(=O)n(-c4ccccc4)c3n2)CC1`, the “activity, negative = inhibition” value is 23.5%.
On the same count and under the same terms, as for `Cc1nc2cnc(N3CCN(C)CC3)nc2n(-c2ccccc2)c1=O`, the figure is -19.9%; as for `Cc1ccc(-n2cnc(=O)c3cccnc32)cc1`, -15.1%.
As for `CCCCCC/C(C)=C1/SC(=S)NC1=O`, the AC50 is 3.55 µM (active).
On the same count and under the same terms, as for `COc1ccc(CNc2ncncc2-c2ccc(N(C)C)cc2)c(OC)c1`, the figure is 1.58 µM (active).
With `Cc1ccc(C(=O)C(OC(=O)COc2ccccc2C)c2ccccc2)cc1` (stereo not given), the AC50 is 7.08 µM (active).
On to `CCc1ccc(N(C(=O)c2snc(C(N)=O)c2N)C(C(=O)NCCC(C)C)c2c[nH]c3ccccc23)cc1` (stereo not given), for which the AC50 is 2.24 µM (active).
As for `N#Cc1c(-c2ccccc2)nc(-c2ccccc2)[nH]c1=O`, the “activity, negative = inhibition” value was -24.4%.
Take `CN1C(=C2C(=O)OC(C)(C)OC2=O)Sc2ccccc21`: the AC50 is 1 µM (active).
For `COc1cc2nc(N3CCN(C(=O)OCc4ccccc4)[C@H](C(=O)NC(C)(C)C)C3)nc(N)c2cc1OC`, the “activity, negative = inhibition” value was -23.6%.
Still for that read-out and setting: as for `CCOC(=O)N/N=C1/C[C@@H](O)[C@@H](O)[C@@H]2[C@@H]3C(=O)N(Cc4ccccc4)C(=O)[C@H]3CC[C@H]12`, the figure is 10.9% [at 11.4 µM].
The same measure, in the same setting: as for `O=C(O)C1CCC(=O)N(C2CC2)C1c1ccccc1` (stereo not given), the figure is -8.66%.
As for `N#CCCn1c(=O)c(-c2cccs2)nc2cnc(OCc3ccccc3)nc21`, the “activity, negative = inhibition” value is -9.15%.
Take `O=C(O)CSc1sc(=S)sc1SCC(=O)O`: the concentration at half-maximal activity (AC50) is 10 µM (active).
On the same count and under the same terms, as for `C=CC[n+]1c(-c2ccc(C)cc2)csc1NNC(=O)Nc1ccccc1`, the figure is 5.01 µM (active); as for `CC(=O)NCCNc1ncnc2ccc(-c3ccccc3C)cc12`, 20 µM (active).
